Results published in the supplement of paper PMC10849652.
Targets with a hit are over-represented here; the source holds about 8,800 in all. About 0.5% of all pairs of compound and target were hits.

Key:
Assay in all cases: log2 fold change, soluble protein after heating vs DMSO (PISA); higher = thermal stabilisation; K562 lysate, 10 uM; active = over 0.2 and 3.5 SD of the protein, either way, in both replicates (recomputed)
[1] = compound: C1=CC=C(C=C1)[C@H](COC2=CC3=C(C=C2)NC(=O)N3)NC(=O)C4=CC=CN(C4=O)CC5=CC(=C(C=C5)F)F
Procedure, shortened: (§1)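 Pellets of K562 cells were dounce-homogenised in PBS pH 7.4 with 1 mM MgCl2, and the crude extract was held at 1 mg/mL protein for a 30 min treatment with 10 μM compound. Aliquots were heated for 3 min over 48°C-58°C and pooled before NP-40 was added to 0.5% at 4°C. The supernatant from 21,000xg for 90 min was quantified by TMTpro 16plex LC-MS/MS with channel sums equalised. Values are reported from duplicates as log-two fold change in thermal stability relative to solvent controls.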

[2] = compound: CC1=C(SC2=C1C(=N[C@H](C3=NN=C(N32)C)CC(=O)N)C4=CC=C(C=C4)Cl)C
Procedure, shortened: as §1

[3] = compound: CC1=C2C(=CC=C1)N=C(N(C2=O)C3=CC=CC=C3C)CN4C=NC5=C(N=CN=C54)N
Procedure, shortened: as §1

[4] = compound: Cc1sc2c(c1C)C(c1ccc(Cl)cc1)=N[C@@H](CC(=O)OC(C)(C)C)c1nnc(C)n1-2
Procedure, shortened: as §1

[5] = compound: c1ccc([C@@H]2C[C@H]2NC2CCNCC2)cc1
Procedure, shortened: as §1

Measured: log2 fold change

OTUD7B (UniProt Q6GQQ9)
UniProt Q6GQQ9, sequence (Q6GQQ9 whole entry, looked up): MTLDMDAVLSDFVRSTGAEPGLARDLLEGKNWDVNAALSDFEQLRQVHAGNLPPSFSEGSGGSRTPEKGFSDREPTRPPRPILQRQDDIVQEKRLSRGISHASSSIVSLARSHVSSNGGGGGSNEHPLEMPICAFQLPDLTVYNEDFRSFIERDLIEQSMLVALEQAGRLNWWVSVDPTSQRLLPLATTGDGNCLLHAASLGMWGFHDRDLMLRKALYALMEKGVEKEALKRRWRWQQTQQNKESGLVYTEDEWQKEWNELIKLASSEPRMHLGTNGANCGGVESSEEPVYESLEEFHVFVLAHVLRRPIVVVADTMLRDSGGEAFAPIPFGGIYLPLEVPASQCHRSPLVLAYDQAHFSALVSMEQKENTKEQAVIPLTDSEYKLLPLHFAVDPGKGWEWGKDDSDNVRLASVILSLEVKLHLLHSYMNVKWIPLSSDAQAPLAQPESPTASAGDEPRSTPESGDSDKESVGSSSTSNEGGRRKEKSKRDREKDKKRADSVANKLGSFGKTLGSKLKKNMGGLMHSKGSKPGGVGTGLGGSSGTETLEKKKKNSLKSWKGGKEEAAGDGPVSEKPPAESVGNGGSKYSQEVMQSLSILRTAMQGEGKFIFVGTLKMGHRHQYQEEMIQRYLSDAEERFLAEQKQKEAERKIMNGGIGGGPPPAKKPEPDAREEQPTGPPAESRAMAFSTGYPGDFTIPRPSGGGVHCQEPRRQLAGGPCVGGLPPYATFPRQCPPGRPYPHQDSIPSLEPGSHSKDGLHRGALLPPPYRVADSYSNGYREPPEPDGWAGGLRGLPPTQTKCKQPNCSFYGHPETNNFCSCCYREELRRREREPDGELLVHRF
inactive: [1] -0.004 | [2] 0 | [3] -0.001 | [4] -0.02 | [5] 0.035

MTMR6 (UniProt Q9Y217)
UniProt Q9Y217, sequence (Q9Y217 whole entry, looked up): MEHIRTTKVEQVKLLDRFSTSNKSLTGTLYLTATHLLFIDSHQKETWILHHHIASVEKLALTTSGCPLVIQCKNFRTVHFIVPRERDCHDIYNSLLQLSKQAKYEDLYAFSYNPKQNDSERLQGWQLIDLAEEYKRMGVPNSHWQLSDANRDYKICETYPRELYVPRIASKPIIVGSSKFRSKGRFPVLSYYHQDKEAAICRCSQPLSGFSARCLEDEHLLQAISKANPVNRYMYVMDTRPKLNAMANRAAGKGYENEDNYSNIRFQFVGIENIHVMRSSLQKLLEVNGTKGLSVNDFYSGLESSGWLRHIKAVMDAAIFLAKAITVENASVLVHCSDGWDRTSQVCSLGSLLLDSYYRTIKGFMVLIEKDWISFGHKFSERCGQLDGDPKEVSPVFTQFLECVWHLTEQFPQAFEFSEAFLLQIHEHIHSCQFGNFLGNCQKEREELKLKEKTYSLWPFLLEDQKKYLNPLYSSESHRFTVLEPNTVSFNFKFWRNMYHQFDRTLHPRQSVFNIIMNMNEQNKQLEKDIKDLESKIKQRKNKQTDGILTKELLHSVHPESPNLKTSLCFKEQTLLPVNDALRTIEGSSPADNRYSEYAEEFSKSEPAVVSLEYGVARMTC
inactive: [1] 0.015 | [2] 0.01 | [3] 0.006 | [4] -0.065 | [5] 0.062

NCAPD2 (UniProt Q15021)
UniProt Q15021, sequence (Q15021 whole entry, looked up): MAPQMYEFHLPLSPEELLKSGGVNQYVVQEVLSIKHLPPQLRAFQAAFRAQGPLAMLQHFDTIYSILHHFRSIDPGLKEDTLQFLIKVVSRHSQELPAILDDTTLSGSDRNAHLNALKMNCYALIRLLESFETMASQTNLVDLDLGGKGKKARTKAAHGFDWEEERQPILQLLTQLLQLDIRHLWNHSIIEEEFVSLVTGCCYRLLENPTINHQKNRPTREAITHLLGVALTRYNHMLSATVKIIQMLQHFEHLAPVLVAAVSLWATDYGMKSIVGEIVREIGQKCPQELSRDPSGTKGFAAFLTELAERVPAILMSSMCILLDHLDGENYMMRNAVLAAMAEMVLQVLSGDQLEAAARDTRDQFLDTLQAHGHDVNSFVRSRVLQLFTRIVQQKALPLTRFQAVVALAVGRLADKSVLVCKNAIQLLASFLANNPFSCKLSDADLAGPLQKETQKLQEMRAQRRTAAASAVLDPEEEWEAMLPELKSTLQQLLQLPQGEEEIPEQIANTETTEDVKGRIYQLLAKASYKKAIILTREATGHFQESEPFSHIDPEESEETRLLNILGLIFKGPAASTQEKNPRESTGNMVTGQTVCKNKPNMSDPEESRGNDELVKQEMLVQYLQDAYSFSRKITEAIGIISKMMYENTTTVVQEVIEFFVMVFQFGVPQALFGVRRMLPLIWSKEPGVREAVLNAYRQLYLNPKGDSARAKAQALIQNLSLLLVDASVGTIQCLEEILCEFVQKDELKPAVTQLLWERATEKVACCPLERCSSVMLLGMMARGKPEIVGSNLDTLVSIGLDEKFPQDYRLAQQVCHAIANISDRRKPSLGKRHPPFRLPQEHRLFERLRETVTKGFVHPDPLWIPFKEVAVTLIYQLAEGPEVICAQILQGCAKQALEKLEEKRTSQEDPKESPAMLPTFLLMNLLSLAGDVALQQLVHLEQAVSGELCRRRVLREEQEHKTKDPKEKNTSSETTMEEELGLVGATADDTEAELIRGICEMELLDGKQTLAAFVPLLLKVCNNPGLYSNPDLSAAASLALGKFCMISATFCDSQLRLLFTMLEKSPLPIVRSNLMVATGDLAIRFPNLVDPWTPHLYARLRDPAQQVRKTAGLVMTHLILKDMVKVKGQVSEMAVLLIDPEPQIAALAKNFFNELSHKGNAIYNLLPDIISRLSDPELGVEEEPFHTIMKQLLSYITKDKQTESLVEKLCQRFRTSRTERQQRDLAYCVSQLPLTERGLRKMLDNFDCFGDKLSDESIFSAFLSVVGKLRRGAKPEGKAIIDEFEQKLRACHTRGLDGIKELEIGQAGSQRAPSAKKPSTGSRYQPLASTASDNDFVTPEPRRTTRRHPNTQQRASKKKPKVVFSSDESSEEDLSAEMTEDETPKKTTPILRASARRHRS
inactive: [1] -0.023 | [2] 0.028 | [3] 0.026 | [4] 0.008 | [5] 0.022

NOB1 (UniProt Q9ULX3)
UniProt Q9ULX3, sequence (Q9ULX3 whole entry, looked up): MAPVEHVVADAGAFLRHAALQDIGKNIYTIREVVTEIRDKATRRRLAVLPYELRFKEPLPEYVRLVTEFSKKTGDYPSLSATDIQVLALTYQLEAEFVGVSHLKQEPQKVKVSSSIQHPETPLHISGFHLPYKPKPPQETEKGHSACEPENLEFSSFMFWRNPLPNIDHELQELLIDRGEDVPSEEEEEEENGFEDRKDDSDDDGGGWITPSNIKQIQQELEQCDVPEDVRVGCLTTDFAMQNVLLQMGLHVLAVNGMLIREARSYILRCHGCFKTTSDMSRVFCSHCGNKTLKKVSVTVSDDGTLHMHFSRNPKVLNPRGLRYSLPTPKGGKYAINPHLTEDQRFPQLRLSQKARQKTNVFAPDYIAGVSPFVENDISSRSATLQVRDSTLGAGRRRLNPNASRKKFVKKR
inactive: [1] 0.004 | [2] -0.051 | [3] 0.038 | [4] -0.021 | [5] 0.13

NFKBIE (UniProt O00221)
UniProt O00221, sequence (O00221 whole entry, looked up): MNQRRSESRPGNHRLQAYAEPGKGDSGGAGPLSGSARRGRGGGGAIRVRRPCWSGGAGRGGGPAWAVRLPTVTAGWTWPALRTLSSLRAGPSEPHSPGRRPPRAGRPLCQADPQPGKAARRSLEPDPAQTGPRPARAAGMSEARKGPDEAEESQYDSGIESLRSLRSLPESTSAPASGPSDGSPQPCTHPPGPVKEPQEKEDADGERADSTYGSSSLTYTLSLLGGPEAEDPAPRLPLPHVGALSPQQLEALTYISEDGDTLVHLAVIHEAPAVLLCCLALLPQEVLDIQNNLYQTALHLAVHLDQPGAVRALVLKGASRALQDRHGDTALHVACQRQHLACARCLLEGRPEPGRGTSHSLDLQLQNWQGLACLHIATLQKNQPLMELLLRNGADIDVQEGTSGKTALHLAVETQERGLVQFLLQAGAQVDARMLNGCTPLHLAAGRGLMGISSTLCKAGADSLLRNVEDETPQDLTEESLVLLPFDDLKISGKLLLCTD
inactive: [1] -0.014 | [2] -0.068 | [3] 0.033 | [4] 0.081 | [5] -0.087

MRPL53 (UniProt Q96EL3)
inactive: [1] -0.056 | [2] -0.102 | [3] 0.079 | [4] -0.026 | [5] -0.093

PAN2 isoform 2 (UniProt Q504Q3)
UniProt Q504Q3, sequence (Q504Q3 whole entry, looked up): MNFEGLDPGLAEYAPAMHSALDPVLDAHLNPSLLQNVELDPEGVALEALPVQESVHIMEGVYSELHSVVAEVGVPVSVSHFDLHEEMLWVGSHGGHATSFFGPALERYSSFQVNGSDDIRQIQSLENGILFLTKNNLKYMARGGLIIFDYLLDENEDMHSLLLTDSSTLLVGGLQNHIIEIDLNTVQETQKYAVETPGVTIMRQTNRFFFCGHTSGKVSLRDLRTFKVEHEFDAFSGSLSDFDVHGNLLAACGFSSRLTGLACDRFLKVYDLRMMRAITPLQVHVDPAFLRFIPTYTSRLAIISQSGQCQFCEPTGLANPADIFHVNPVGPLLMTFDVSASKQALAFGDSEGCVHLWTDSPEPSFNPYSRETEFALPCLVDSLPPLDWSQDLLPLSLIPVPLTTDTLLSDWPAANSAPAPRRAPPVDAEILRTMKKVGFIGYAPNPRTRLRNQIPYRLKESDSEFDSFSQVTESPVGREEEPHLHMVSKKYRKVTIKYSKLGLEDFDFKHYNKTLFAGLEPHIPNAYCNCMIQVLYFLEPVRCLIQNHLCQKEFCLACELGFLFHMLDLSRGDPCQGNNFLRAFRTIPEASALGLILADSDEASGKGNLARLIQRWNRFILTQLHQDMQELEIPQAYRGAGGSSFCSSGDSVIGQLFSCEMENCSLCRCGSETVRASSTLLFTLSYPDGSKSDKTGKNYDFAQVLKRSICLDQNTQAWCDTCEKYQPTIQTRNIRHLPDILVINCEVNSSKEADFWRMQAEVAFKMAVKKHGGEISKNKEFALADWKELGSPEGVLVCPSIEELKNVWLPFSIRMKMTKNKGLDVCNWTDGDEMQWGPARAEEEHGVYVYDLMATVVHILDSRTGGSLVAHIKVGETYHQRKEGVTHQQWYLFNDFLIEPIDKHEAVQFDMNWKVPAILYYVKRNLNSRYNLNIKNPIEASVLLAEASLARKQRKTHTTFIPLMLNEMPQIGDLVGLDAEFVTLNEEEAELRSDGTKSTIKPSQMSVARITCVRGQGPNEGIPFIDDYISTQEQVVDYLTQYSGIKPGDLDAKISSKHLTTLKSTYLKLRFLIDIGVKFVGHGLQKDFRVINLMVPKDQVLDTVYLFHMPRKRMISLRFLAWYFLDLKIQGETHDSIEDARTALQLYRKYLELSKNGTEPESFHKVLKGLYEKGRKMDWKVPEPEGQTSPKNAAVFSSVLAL
inactive: [1] -0.108 | [2] 0.086 | [3] -0.004 | [4] -0.044 | [5] 0.007

NDC1 (UniProt Q9BTX1)
inactive: [1] 0.001 | [2] -0.055 | [3] 0.003 | [4] 0.02 | [5] -0.172

NUDT5 (UniProt Q9UKK9)
inactive: [1] 0.053 | [2] -0.126 | [3] -0.012 | [4] -0.097 | [5] -0.158
